Assay outcomes from PubChem BioAssay.
Compounds with a hit are over-represented: about 7.5% of the library has one in this group of screens.
Rab9 prom act: Rab9 promoter activation | Huh7 Rab9 promoter-luciferase reporter, luminescence, 24 h | Potency, µM (top dose mostly 9.22 µM), for inactives: at the highest dose activation, negative = inhibition, hits mostly activators | 320,000 compounds, 2.8% hits | AID 485297; note: % of control where 0% means no effect; nearly all actives have a fitted effect of over 60% in size
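Cell-based reporter: Huh7 stable for Rab9 promoter-driven luciferase, plated in reduced-serum medium with 10% FBS at 1500 cells/well, compound-treated 24 h at 37 °C, luminescence read after 10 min reagent.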
Luc counter: blocks Kinase-Glo luciferase, a counter-screen artifact; AID 1379; Kinase-Glo luciferase, ATP luminescence, 8 min; Potency, µM (series often up to 38.3 µM), for inactives: at the highest dose activity change, negative = inhibition, hits mostly inhibitors; 200,000 compounds, 0.28% hits; Q27757; note: % is set by controls: 0 for no effect and ±100 for the full control effect; nearly all actives have a fitted effect of over 60% in size
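Luminescence was the read-out, taken after 8-minute incubation at ambient temperature. Luciferase turned over luciferin with 10 uM ATP in imidazole pH 7.2 buffer containing KCl, MgCl2, Tween 20 and BSA.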
SMN2 splice enh: increases expression of the SMN2 splice variant; 210,000 compounds, 2.8% hits; HEK293 SMN2-luciferase splicing reporter, luminescence, 30-36 h; Potency, µM (series often up to 46.1 µM), for the others: top-dose activity change, positive = activation, most hits filed as activators; note: % of control where 0% means no effect; nearly all actives have a fitted effect of over 55% in size
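HEK293 cells carry an SMN2 minigene-luciferase reporter in which exon 7 inclusion puts luciferase in frame. Cells were seeded at 2000 cells/well, attached for 10-12 hours, then exposed to compounds for 30-36 hours at 37C before ONE-Glo luminescence.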
ELG1 genotox: induces genotoxicity in HEK293T cells with luciferase-tagged ELG1 | HEK293T ELG1-luciferase reporter, luminescence, 16 h | Potency, µM (titrated, usually from 46 µM), without a hit: top-dose activity change, positive = activation, most hits filed as activators | 330,000 compounds, 1.3% hits | AID 504466; note: % of control where 0% means no effect; nearly all actives have a fitted effect of over 60% in size
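Reporter readout depends on ELG1 protein level, which increases with genetic stress. After 16 hr compound exposure at 37 °C, luciferase activity was quantified using ONE-Glo.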
NPC1 promoter act: activates the NPC1 promoter; Huh7 NPC1 promoter luciferase reporter, 24 h; Potency, µM (highest dose often 9.22 µM), without a hit: top-dose activation, usual class: activators; 320,000 compounds, 2.4% hits; AID 485313; note: % of control where 0% means no effect; nearly all actives have a fitted effect of over 60% in size
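Huh7 cells stably carrying NPC1 promoter–luciferase, plated in Opti-MEM with 10% FBS for 2 h, were exposed to compound in DMSO for 24 h at 37 °C; luciferase reagent was added for 10 min and luminescence read.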
FLuc modulator: firefly luciferase modulation, counter-screen for miR-21 project; P08659; purified FLuc, Km substrates, luminescence inhibition; Potency, µM (highest dose often 57.5 µM), for inactives: top-dose activity change, negative = inhibition, usual class: inhibitors; 360,000 compounds, 6.9% hits; AID 588342;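 note: plate controls were vehicle for no effect and reference inhibitor for full effect; nearly all actives have a fitted effect of over 55% in size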
Target sequence (P08659 whole entry, looked up): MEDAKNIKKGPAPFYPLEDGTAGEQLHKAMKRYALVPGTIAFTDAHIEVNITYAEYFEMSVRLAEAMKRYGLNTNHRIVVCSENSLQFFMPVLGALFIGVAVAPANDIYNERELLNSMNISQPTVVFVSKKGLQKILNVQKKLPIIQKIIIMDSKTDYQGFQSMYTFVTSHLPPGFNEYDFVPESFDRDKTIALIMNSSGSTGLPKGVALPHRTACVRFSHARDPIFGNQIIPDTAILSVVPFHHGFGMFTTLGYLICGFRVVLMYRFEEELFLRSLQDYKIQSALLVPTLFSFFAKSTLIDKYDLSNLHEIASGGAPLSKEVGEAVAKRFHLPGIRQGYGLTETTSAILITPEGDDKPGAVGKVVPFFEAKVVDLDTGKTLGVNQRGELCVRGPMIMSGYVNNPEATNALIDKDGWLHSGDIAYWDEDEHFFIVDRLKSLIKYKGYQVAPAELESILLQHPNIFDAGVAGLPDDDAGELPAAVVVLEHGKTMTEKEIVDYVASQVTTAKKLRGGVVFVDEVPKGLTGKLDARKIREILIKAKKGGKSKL
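Biochemical qHTS of compounds, final roughly 60 µM downward over six points, against 10 nM purified firefly luciferase using Km concentrations of substrates (10 uM D-luciferin, 10 uM ATP) in Tris acetate pH 7.5 buffer; luminescence output.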
Active calls of the source: *; ? = inconclusive; / = not tested or not shown; [ ] = remark or other dose. Calls come from the whole dose curve; as a rule, active = well fitted curve in the direction sought with a large enough effect; inconclusive = small, poorly fitted or top-dose-only effect, or another doubt; inactive = no such curve, though single readings can be large; an effect the other way counts as inactive or inconclusive. Potency is the fitted concentration of half-maximal effect.

SMILES | Rab9 prom act | Luc counter | SMN2 splice enh | ELG1 genotox | NPC1 promoter act | FLuc modulator
COc1ccccc1/C=C/C(=O)Nc1ccc(N2CCOCC2)cc1 | 0% | -1% | -3% | 5% | -37% | -6%
NC(=O)COC(=O)c1c2c(nc3ccccc13)CCCCC2 | -1% | -1% | 4% | -2% | -4% | -3%
CCOc1ccc(/C=N/NC(=O)c2ccoc2C)cc1OC | 3.5µM* | / | / | 18µM* | ? | ?
Cc1ccc(-c2nc(Nc3ccc(N4CCOCC4)cc3)c3ccccc3n2)cc1 | -3% | / | / | -7% | 0% | 24µM*
CCOC(=O)c1ccc(N2C=C(C(=O)OC)C(c3ccc(OC)c(O)c3)C(C(=O)OC)=C2)cc1 | 1% | / | / | 5% | 1% | 17µM*
O=c1oc2ccccc2c(O)c1/C=C1\C=Nc2ccccc21 | -3% | 0% | -13% | -2% | 13% | 27µM*
Cc1cccc(NC(=O)Nc2ccc(C#N)cc2)n1 | 4% | 3% | 11µM* | -34% | 18% | -15%
CC(=O)/C=C\c1ccccc1OC(=O)c1cc2ccccc2oc1=O | -2% | / | / | 2% | -6% | -4%
COc1ccc(C(=O)Nc2nc3c(s2)CCc2cc(OC)ccc2-3)cc1 | / | / | -38% | / | / | 7.6µM*
COc1ccc2[nH]c3c(c2c1)CCN1C(=O)C(CC(=O)NCCC2=CCCCC2)C[C@H](C(=O)N2CCOCC2)[C@@]31C (stereo partly drawn) | / | / | / | 4% | / | /
COc1cc(/C=N/NC(=O)c2cc(C)oc2C)ccc1O | -3% | / | / | 6% | -2% | ?
c1cncc(-c2noc(-c3ccc4ccccc4c3)n2)c1 | 0.28µM* | / | / | 2.1µM* | 0.32µM* | 1.2µM*
CCCc1cnc(N2CCN(C(=S)NC)CC2)nc1 | 4.5µM* | / | / | 23µM* | ? | 17µM*
COc1ccc(/C(C)=N/Nc2nc3ccccc3nc2C)cc1 | 6% | / | / | 7% | 4% | 2.7µM*
O=C(NCC(c1cccnc1)N1CCN(c2ccccc2F)CC1)c1ccc(F)cc1 (stereo not drawn) | / | / | / | / | / | -1%
N#C/C(=C\c1ccc(O)cc1)C(=O)N1CCCC1 | -1% | / | / | 4% | -3% | -12%
CCN1CCN(C(c2cccs2)C(C)NC(=O)C(=O)N2CCCCC2)CC1 (stereo not drawn) | -4% | / | / | 4% | -1% | 1%
COc1cccc(NC(=O)C(=O)NCCC2CCCCN2S(=O)(=O)c2cccs2)c1 (stereo not drawn) | 29% | / | / | 1% | 11% | 11µM*
O=C(Cc1cccs1)Nc1c(C(=O)Nc2ccc(F)cc2)oc2ccccc12 | / | / | 7% | / | / | 3%
Cc1nc(N2CCCC2)c2c(C(=O)N3CCN(c4cccc(C)c4C)CC3)c(C)oc2n1 | / | / | / | / | / | 2%
CCOc1ccc(-c2csc(NC(=O)c3cccc(N4C(=O)CCC4=O)c3)n2)cc1 | -6% | / | / | -2% | -4% | 9.5µM*
CC(C)c1ccc(-c2nnc(N)s2)cc1 | 2.2µM* | -5% | 14µM* | 18µM* | 3.2µM* | 1.9µM*
CCOc1ccc(N(C)c2ccc(/C=C3/SC(=S)NC3=O)cc2)cc1 | -4% | / | / | -2% | 0% | ?
Cc1cc(Br)cc2c(C(=O)NCC3CCCO3)cc(-c3cccs3)nc12 (stereo not drawn) | 16% | / | / | ? | 9% | ?
CCCN1C2CCCC1CC(NC(=O)c1ccccc1Br)C2 (stereo not drawn) | 1% | / | / | 0% | -2% | 0%
O=C(Nc1nc(-c2cccs2)c(C(=O)C(F)(F)F)s1)c1ccco1 | -13% | 3% | -5% | -10% | -1% | ?
COC(=O)c1ccc(CSc2nc3c(c(=O)[nH]2)CCC3)cc1 | / | / | / | / | / | 5%
O=c1nc(Nc2cccc(Cl)c2)oc2cc(Cl)oc(=O)c12 | -2% | / | / | 6% | 18% | 13µM*
